# PubChem BioAssay (NCATS)
# Results filed as inconclusive are left out. A call without a number means that no potency is given here. Calls of active or inactive are those of the source. Calls come from the whole dose curve; as a rule, active = well fitted curve in the direction sought with a large enough effect; inconclusive = small, poorly fitted or top-dose-only effect, or another doubt; inactive = no such curve, though single readings can be large; an effect the other way counts as inactive or inconclusive.
# Experiments:
# [1] = Cell Viability - LYMP1-003 - Assay at 24 hr (AID 963)
# Summary of the method: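 Human lymphoblastoid LYMP1-003 cells, 2500/well, treated 24 h at 37 C in complete medium. Viability read as intracellular ATP by CellTiter-Glo luminescence after 30 min at room temperature; AC50 from Hill-equation fits of qHTS concentration-response.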
# [2] = Cell Viability - LYMP1-003 - Assay at 40 hr (AID 964); note: nearly all actives have a fitted effect of over 60% in size
# Summary of the method: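 LYMP1-003 human lymphoblastoid cells, 2500/well, preincubated 5 h at 37 C, then treated with compound for 40 h at 37 C. Intracellular ATP read by CellTiter-Glo luminescence after 30 min at room temperature; AC50 from Hill-equation fits.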
# [3] = Cell Viability - LYMP2-003 (AID 965);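 note: cells exposed to compounds for 24 h before reading; nearly all actives have a fitted effect of over 50% in size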
# Summary of the method: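 Human lymphoblastoid LYMP2-003 cells, 2500/well, exposed to compounds for 24 h at 37 C in complete medium. Viability read as intracellular ATP by CellTiter-Glo luminescence; AC50 from Hill-equation fits of qHTS concentration-response data.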
# [4] = Cell Viability - LYMP2-011 (AID 969); note: nearly all actives have a fitted effect of over 60% in size
# Summary of the method: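 2500 cells/well in complete medium, compound-treated 24 h at 37 C. Viability read as intracellular ATP by CellTiter-Glo luminescence after 30 min at room temperature. AC50 from Hill fits of qHTS concentration-response data.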
# [5] = Cell Viability - LYMP2-017 (AID 972); note: nearly all actives have a fitted effect of over 55% in size
# Summary of the method: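 LYMP2-017 human lymphoblastoid cells (2500/well) settled 5 hr at 37 C, then exposed to compound 24 hr at 37 C in complete medium. Viability taken as intracellular ATP by CellTiter-Glo luminescence after 30 min at RT; AC50 from Hill fits.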
# [6] = Cell Viability - LYMP2-019 (AID 973); note: nearly all actives have a fitted effect of over 55% in size
# Summary of the method: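 Human lymphoblastoid LYMP2-019 cells (2500/well) preincubated 5 h at 37 C, then treated 24 h at 37 C in complete medium. Viability by CellTiter-Glo ATP luminescence after 30 min at room temperature; AC50 from Hill fits.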
# [7] = Cell Viability - LYMP2-023 (AID 975); note: nearly all actives have a fitted effect of over 55% in size
# Summary of the method: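 LYMP2-023 human lymphoblastoid cells, 2500/well, preincubated 5 hr at 37 C, then compound-treated 24 hr at 37 C in complete medium. CellTiter-Glo luminescence (ATP) after 30 min at room temperature; AC50 from Hill-equation fits; tetraoctylammonium bromide positive control.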
# [8] = Cell Viability - LYMP2-025 (AID 976)
# Summary of the method: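 Human lymphoblastoid LYMP2-025 cells, 2500/well, exposed 24 h at 37 C in complete medium in 1536-well qHTS. Viability as cellular ATP by CellTiter-Glo luminescence; AC50 from Hill fits of concentration-response data.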
# [9] = Cell Viability - LYMP2-008 (AID 980); note: nearly all actives have a fitted effect of over 60% in size
# Summary of the method: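 LYMP2-008 lymphoblastoid cells (2500/well) plated 5 h, then treated 24 h at 37 C in complete medium. Viability read as intracellular ATP by CellTiter-Glo luminescence after 30 min at room temperature; AC50 from Hill fits.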
# [10] = Cell Viability - LYMP2-010 (AID 981); note: nearly all actives have a fitted effect of over 55% in size
# Summary of the method: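 Human lymphoblastoid LYMP2-010 cells (2500/well) treated 24 h at 37 C in complete medium; viability read as intracellular ATP by CellTiter-Glo luminescence. AC50 from Hill fits of concentration-response data; tetraoctylammonium bromide positive control.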
# [11] = Cell Viability - LYMP2-012 (AID 982)
# [12] = Cell Viability - LYMP2-014 (AID 983); note: nearly all actives have a fitted effect of over 50% in size
# Summary of the method: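 LYMP2-014 human lymphoblastoid cells, 2500/well, treated 24 h at 37 C in complete medium; viability by CellTiter-Glo ATP luminescence after 30 min at room temperature. AC50 from Hill fits of qHTS concentration-response; tetraoctylammonium bromide positive control.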
# [13] = Cell Viability - LYMP2-016 (AID 984); note: nearly all actives have a fitted effect of over 55% in size
# Summary of the method: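 Human lymphoblastoid LYMP2-016 cells, 2500 per well, treated with compounds for 24 h at 37 C. Viability read as intracellular ATP by CellTiter-Glo luminescence after 30 min at room temperature; AC50 from Hill fits of concentration-response.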
# [14] = Cell Viability - LYMP2-018 (AID 985);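 note: compound exposure lasted 24 hr at 37 °C; nearly all actives have a fitted effect of over 50% in size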
# Summary of the method: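 Human lymphoblastoid LYMP2-018 cells, 2500/well, settled 5 hr at 37 C then exposed to compound 24 hr at 37 C; intracellular ATP measured by CellTiter-Glo luminescence. AC50 from Hill-equation concentration-response fits.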
# [15] = Cell Viability - LYMP2-020 (AID 986); note: nearly all actives have a fitted effect of over 55% in size
# Summary of the method: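 Human lymphoblastoid LYMP2-020 cells (2500/well) preincubated 5 h at 37 C, then treated 24 h at 37 C. Viability measured as intracellular ATP by CellTiter-Glo luminescence after 30 min at room temperature; AC50 from Hill fits.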
# [16] = Cell Viability - LYMP2-022 (AID 987); note: nearly all actives have a fitted effect of over 55% in size
# Summary of the method: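 LYMP2-022 lymphoblastoid cells (2500/well, complete medium) were treated with compounds for 24 hours at 37 C; intracellular ATP was then read by CellTiter-Glo luminescence after 30 min at room temperature. AC50 values were derived from Hill-equation fits.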
# [17] = Cell Viability - LYMP2-024 (AID 988); note: nearly all actives have a fitted effect of over 60% in size
# Summary of the method: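 Human lymphoblastoid LYMP2-024 cells (2500/well) rested 5 hr, then treated with compound for 24 hr at 37 C in complete medium. Viability was measured as intracellular ATP by CellTiter-Glo luminescence. AC50 values came from Hill-equation fits.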
# [18] = Cell Viability - LYMP2-026 (AID 989); note: nearly all actives have a fitted effect of over 50% in size
# Summary of the method: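 Human lymphoblastoid LYMP2-026 cells, 2500/well, exposed to compound 24 h at 37 C in complete medium. Viability as intracellular ATP by CellTiter-Glo luminescence; AC50 from Hill fits of qHTS concentration-response.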
# [19] = Cell Viability - LYMP1-002 - Assay at 24 hr (AID 993)
# Summary of the method: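 Human lymphoblastoid LYMP1-002 cells (2500/well) treated 24 h at 37 °C; viability as intracellular ATP by CellTiter-Glo luminescence. Tetraoctylammonium bromide as positive control; AC50 from Hill-equation fits of qHTS concentration-response.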
# [20] = Cell Viability - LYMP1-002 - Assay at 40 hr (AID 994); note: nearly all actives have a fitted effect of over 60% in size
# Summary of the method: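 LYMP1-002 human lymphoblastoid cells (2500/well, complete medium) were treated with compounds for 40 hr at 37 C. Intracellular ATP was measured by CellTiter-Glo luminescence, and AC50 values came from Hill-equation fits of concentration-response data; tetraoctylammonium bromide was the positive control.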
# Potency is the fitted concentration of half-maximal effect.
SMILES,Potency [1],Potency [2],Potency [3],Potency [4],Potency [5],Potency [6],Potency [7],Potency [8],Potency [9],Potency [10],Potency [11],Potency [12],Potency [13],Potency [14],Potency [15],Potency [16],Potency [17],Potency [18],Potency [19],Potency [20]
CCCCCCCCCc1ccc(O)cc1,inactive,inactive,inactive,inactive,inactive,inactive,inactive,inactive,inactive,inactive,inactive,inactive,inactive,inactive,inactive,inactive,inactive,inactive,inactive,inactive
O=C1C(Cl)=C(Cl)C(=O)C(Cl)=C1Cl,31.6 µM (active),31.6 µM (active),20 µM (active),25.1 µM (active),20 µM (active),25.1 µM (active),25.1 µM (active),50.1 µM (active),39.8 µM (active),12.6 µM (active),15.8 µM (active),20 µM (active),25.1 µM (active),39.8 µM (active),12.6 µM (active),15.8 µM (active),10 µM (active),25.1 µM (active),39.8 µM (active),39.8 µM (active)
